Screening data as filed in PubChem BioAssay.
The sample as a whole holds a higher share of hits than the screen did.
NRP1-CendR mod – alters CendR peptide binding to human NRP-1. FAM-RPARPAR peptide binding to NRP-1, fluorescence polarization. inhibition, % at 25 µM. 360,000 tested, 0.85% active;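 active = inhibition or corrected inhibition above about 18%, plus a signal ratio from 0.5 to 1.5, limit read from the data, passing the limit was not always enough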
PDI turbidity – inhibitors of human protein disulfide isomerase. inhibition, % at 10 µM. PDI insulin aggregation turbidity, A650, 90 min. AID 588391. 350,000 tested, 0.052% active;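 active = mean inhibition across replicates of 30% or more, whatever share of single replicates reach that level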
ARNT TACC3 PPI – ARNT/TACC3 interaction disruption; AlphaScreen His-ARNT PAS-B/GST-TACC3 binding, luminescence; TACC3 fragment carries E629A point mutation; inhibition, % at 9.99 µM; 390,000 tested, 0.66% active; AID 623870;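 active = mean inhibition of replicates at least 50% and at least half of replicates each reaching 50%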;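 also: 0% = complete ARNT plus TACC3 wells and 100% = ARNT alone without TACC3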
ALR inh – human ALR oxidase inhibition via reduced H2O2; P55789; purified ALR, DTT oxidation, H2O2 HRP-luminol luminescence; inhibition, % (test concentration not listed); 290,000 tested, 3.8% active; AID 485317;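 active = mean replicate inhibition above about 79%, with every replicate also reaching it, limit read from the data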
Target sequence (P55789 whole entry, looked up): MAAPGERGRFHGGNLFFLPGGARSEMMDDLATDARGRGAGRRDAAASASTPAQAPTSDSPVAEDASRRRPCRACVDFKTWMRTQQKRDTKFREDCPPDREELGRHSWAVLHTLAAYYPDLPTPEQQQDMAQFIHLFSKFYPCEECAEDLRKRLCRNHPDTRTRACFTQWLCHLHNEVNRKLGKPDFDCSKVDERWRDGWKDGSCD
ERp5 block – blocks human ERp5 reductase activity on insulin; inhibition, % at 9.99 µM; 350,000 tested, 0.05% active; AID 651711; Q15084; ERp5 insulin aggregation, absorbance 650 nm, 90 min;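 active = mean replicate inhibition above about 25%, with every replicate also reaching it, limit read from the data, passing the limit was not always enough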
PglD DTNB – PglD (C. jejuni) enzyme inhibition. purified PglD enzyme, DTNB colorimetric CoA detection. inhibition, % at 12.5 µM. 360,000 tested, 0.098% active. AID 602405; in the data active = inhibition above about 16%, passing the limit was not always enough
Numbers without * were called inactive.

`Cc1cccc(Oc2ccc(N)cc2)c1` gave NRP1-CendR mod 6.2, PDI turbidity 1.3, ARNT TACC3 PPI 0.2 and ALR inh 98.0*.
Cc1ccc(NC(=O)C(C)N2C(=O)c3ccccc3C2=O)cc1 (centres undefined) was read as NRP1-CendR mod 26.9*, PDI turbidity -17.1, ARNT TACC3 PPI -0.9 and PglD DTNB -0.7.
CCN(CC)c1ccc(/C=N/NC(=O)Cc2cccs2)c(O)c1 was read as NRP1-CendR mod -16.7, PDI turbidity -0.5, ARNT TACC3 PPI 32.1* and PglD DTNB -2.8.
`Nc1ccc(N2CCOCC2)c2nonc12` gave NRP1-CendR mod 10.2, PDI turbidity 66.3*, ARNT TACC3 PPI 28.7, ALR inh 67.4, ERp5 block 22.1 and PglD DTNB -2.7.
For COc1ccc(/C=N/NC(=O)c2cccc([N+](=O)[O-])c2)cc1OC the results were NRP1-CendR mod -4.1, PDI turbidity 11.1, ARNT TACC3 PPI 1.9, ALR inh -2.8 and ERp5 block -0.3.
For Cc1cn2nc(N)c3ccccc3c2n1 the results were NRP1-CendR mod 0.0, PDI turbidity 1.0, ARNT TACC3 PPI 12.7, ALR inh -3.6 and PglD DTNB -2.9.
`Cc1noc(C)c1NC(=O)N(C)C[C@@H]1Oc2ccc(NC(=O)Nc3cccc4ccccc34)cc2CC(=O)N([C@@H](C)CO)C[C@@H]1C` gave ERp5 block 2.0 and PglD DTNB 0.3.
For CCN1CCN(C(c2cccs2)C(C)NC(=O)c2ccccc2)CC1 (centres undefined) the results were NRP1-CendR mod -5.0, ARNT TACC3 PPI -0.1, ALR inh 7.4, ERp5 block -2.5 and PglD DTNB -1.9.
`CCOc1ccc(Cc2n[nH]c(=S)n2N)cc1` gave NRP1-CendR mod -6.0, PDI turbidity 5.7, ARNT TACC3 PPI -7.4 and ALR inh 96.3*.
Screening COc1ccc(C(=O)/C=C/c2ccc3c(c2)OCCO3)cc1 returned NRP1-CendR mod 0.6, PDI turbidity -4.3, ARNT TACC3 PPI -3.8, ALR inh 95.2*, ERp5 block -7.2 and PglD DTNB -3.9.
Screening CN(CC(=O)Nc1ccccc1Cl)C(=O)COC(=O)CSc1ccc(F)cc1 returned NRP1-CendR mod -13.6, PDI turbidity -1.0, ARNT TACC3 PPI -1.3, ALR inh 5.4, ERp5 block -1.6 and PglD DTNB -4.3.
For O=S(=O)(O)c1cc(O)c2ccc(Nc3ccccc3)cc2c1 the results were NRP1-CendR mod -4.0, PDI turbidity 4.0, ARNT TACC3 PPI 12.3, ERp5 block 7.6 and PglD DTNB 0.1.
Screening Nc1nc(N2CCN(C(c3ccccc3)c3ccccc3)CC2)n[nH]1 returned NRP1-CendR mod -5.8, PDI turbidity 24.1, ARNT TACC3 PPI -2.8, ALR inh 15.5 and ERp5 block 5.7.
O=C(CCc1ccccc1)NC1(Cc2ccccc2)CCN(CCc2cccs2)C1=O (centres undefined) was read as NRP1-CendR mod 19.4*, PDI turbidity -8.3, ARNT TACC3 PPI -11.1, ALR inh -2.5, ERp5 block -1.3 and PglD DTNB -2.9.
Screening CCC(NC(C)C)C(O)c1ccc(O)c(O)c1 (centres undefined) returned NRP1-CendR mod -6.4, PDI turbidity -0.3, ARNT TACC3 PPI -12.4, ALR inh 92.2*, ERp5 block 3.1 and PglD DTNB -0.3.
`CCCN1C[C@H](C)[C@H](OC)CN(C)C(=O)c2cc(NC(=O)C3CCC3)ccc2OC[C@@H]1C` gave ARNT TACC3 PPI -3.7 and PglD DTNB -1.3.
`CC(C)CC#Cc1cnc2c(c1)C(=O)N([C@@H](C)CO)C[C@H](C)[C@@H](CN(C)Cc1ccc(C(=O)O)cc1)O2` gave ARNT TACC3 PPI 0.8, ERp5 block -5.8 and PglD DTNB -2.5.
`Oc1ccc(Br)cc1-c1nc2cnccn2c1NC1CCCCC1` gave NRP1-CendR mod -0.6, PDI turbidity -4.8, ARNT TACC3 PPI -25.9, ALR inh 92.1*, ERp5 block 2.5 and PglD DTNB 4.9.
Screening O=C(O)Cn1ncn(-c2ccc(OC(F)(F)F)cc2)c1=O returned NRP1-CendR mod 26.5*, PDI turbidity -0.4, ALR inh 0.3, ERp5 block -1.6 and PglD DTNB -7.3.
